Calls of active or inactive are those of the source. The calls were made as follows: active = hit-call score of the fitted dose curve at least 0.9, where 1 is the maximum; inactive = score below 0.9.
Test: CCTE_Shafer_MEA_acute_cross_correlation_area: CCTE's Neural Acute Assay for Area of Cross Correlation, Shafer Lab (AID 2284024);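 also: curves fitted for loss of cross-correlation area so actives lower synchrony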
Procedure: CCTE_Shafer_MEA_acute assay is conducted using Axion Biosystems 48 well microelectrode array (MEA) plates and Maestro recording system. Each well of the MEA plate contains a grid of 16 microelectrodes embedded in the culture surface. Electrically active cells, such as neurons, can be cultured over the electrodes, and electrical activity in these cells can be recorded extracellularly. The spontaneous firing of neurons is captured from each electrode on a microsecond timescale providing both temporally and spatially precise data. […] The CCTE_Shafer_MEA_acute assay uses primary cultures of rat cortical neurons. As these cultures mature over time, neural networks develop functional activity and form cohesive networks in which electrical activity can be highly coordinated. Baseline 40-minute recordings are made on days post-plating 13 or 15, followed by a secondary 40-minute recording after chemical exposure.CCTE_Shafer_MEA_acute_cross_correlation_area is a component of the CCTE_Shafer_MEA_acute assay. It measures the area under the well-wide pooled inter-electrode cross-correlation of action potential firing (not normalized to auto-correlations) within a window centered around 0 for the phase lag during a recording in a microelectrode array (MEA) using Axion Biosystems Maestro 768 channel amplifier with the AxIS adaptive spike detector. The recordings before and after chemical treatment are used to calculate a percent change in the cross correlation area in each well.Data from the assay component CCTE_Shafer_MEA_acute_cross_correlation_area was analyzed into 1 assay endpoint. This assay endpoint, CCTE_Shafer_MEA_acute_cross_correlation_area, was analyzed in the negative analysis fitting direction relative to DMSO as the negative control and baseline of activity. Using a type of functional reporter, gain or loss-of-signal activity can be used to understand electrical activity.
Spontaneous activity in the cortical cultures was recorded using an Axion Biosystems Maestro 768 channel amplifier and Axion Integrated Studios (AxIS) v1.8 (or later) software. The amplifier recorded from all channels simultaneously (gain = 1200 x; sampling rate = 12.5 kHz/channel): raw signals were filtered with a Butterworth band-pass filter (300-5000 Hz), which filters out slower local field potentials leaving only fast potentials, i.e., "spikes", arising from extracellular currents associated with action potentials (Pine 2006; Wheeler and Nam 2011). On-line spike detection of filtered signals was conducted with the AxIS adaptive spike detector, using a threshold of 8x the root mean squared (rms) noise on each channel. Any electrodes with rms noise levels greater than 5 uV were grounded (e.g., no data were recorded). Once grounded, an electrode was grounded for the duration of the experiment. All recordings were conducted at 37 C. Wells were deemed usable if on the day of the exposure >/= 10 electrodes were active (defined as >/= 5 spikes/min). On DIV 13 or 15, a minimum of three wells from one cortical culture preparation were treated with each compound (0.03-40 uM). Prior to recording baseline activity, each mwMEA plate was placed in the Maestro at 37 C and allowed to sit for 20 min while firing rates stabilized. Baseline activity (40 min) was recorded before the addition of each compound. An additional 40 min of spontaneous activity was recorded in the presence of each compound. Changes in network parameters relative to baseline were assessed following compound treatment.

| Compound | outcome | AC50 |
| --- | --- | --- |
| COCCc1ccc(OCC(O)CNC(C)C)cc1 (stereo not given) | inactive | – |
| CN(C)C(=S)SC(=S)N(C)C | inactive | – |
| CC1(C)CCC[C@]2(C)[C@H]3CCO[C@]3(C)CC[C@@H]12 | inactive | – |
| CC(CN=Cc1ccccc1O)N=Cc1ccccc1O (stereo not given) | inactive | – |
| C=CC(C)(O)CCC=C(C)C (stereo not given) | inactive | – |
| CCCCCCC(CO)CCCC (stereo not given) | inactive | – |
| CCOC(=O)C(C#N)=C(c1ccccc1)c1ccccc1 | inactive | – |
| O=CN1CCOCC1 | inactive | – |
| O=C(Nc1ccc2c(O)c(N=Nc3ccc(N=Nc4ccc(S(=O)(=O)O)cc4)cc3)c(S(=O)(=O)O)cc2c1)c1ccccc1 | inactive | – |
| Oc1c(Cl)cc(Cl)c(Cl)c1Cc1c(O)c(Cl)cc(Cl)c1Cl | – | 127 nM (active) |

Source: PubChem BioAssay (EPA / NIEHS)
